Drawing on publication PMC7862700, “An all-to-all approach to the identification of sequence-specific readers for epigenetic DNA modifications on cytosine”, this text covers binding signal for one sequence.

Common to all, as to test: DAPPL (digital affinity profiling via proximity ligation, sequencing); 10 mM Tris-HCl pH 7.5, 50 mM NaCl, 1 mM DTT, 4% glycerol, room temperature, 30 min; GST-TFs on glutathione beads, 16-mer random dsDNA library, 0.1% formaldehyde crosslink after washing; high values mean tight binding
The target of one assay is T1, FLI1 (Homo sapiens, UniProt Q01543 1-452).
T1 sequence: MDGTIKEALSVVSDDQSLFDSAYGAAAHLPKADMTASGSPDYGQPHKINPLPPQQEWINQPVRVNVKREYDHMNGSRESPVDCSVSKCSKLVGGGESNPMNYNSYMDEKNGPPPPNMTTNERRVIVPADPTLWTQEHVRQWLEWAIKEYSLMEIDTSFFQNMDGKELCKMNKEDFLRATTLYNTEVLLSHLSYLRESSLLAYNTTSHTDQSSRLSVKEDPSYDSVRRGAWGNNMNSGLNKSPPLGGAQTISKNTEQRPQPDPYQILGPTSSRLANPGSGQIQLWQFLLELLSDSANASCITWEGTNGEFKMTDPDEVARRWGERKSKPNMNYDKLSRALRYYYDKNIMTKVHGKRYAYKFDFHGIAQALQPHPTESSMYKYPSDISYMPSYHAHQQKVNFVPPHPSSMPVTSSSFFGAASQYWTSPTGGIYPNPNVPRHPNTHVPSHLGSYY
The settings on record: protein: recombinant; tags: N-terminal GST; dsDNA, one strand shown. In a few lines: (§1)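 In yeast, human transcription factors were expressed with a GST fusion, then pulled down on glutathione beads and given DNA barcodes. Pooled with a tag-only sample, they were exposed to 200 nmole of a 16-mer random double-stranded DNA library (Tris/NaCl/DTT/glycerol buffer, room temperature, 30 min), washed, crosslinked with 0.1% formaldehyde, proximity-ligated using BsaI/T4 ligase for 1 h at 37 °C, PCR-amplified and read on an Illumina NextSeq500. Each hexamer's frequency of reads for a factor, divided by the matching frequency for the tag-only sample, gives the binding signal.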

For another assay, the target named is T2, ELK1 (Homo sapiens, UniProt P19419 1-428).
T2 sequence: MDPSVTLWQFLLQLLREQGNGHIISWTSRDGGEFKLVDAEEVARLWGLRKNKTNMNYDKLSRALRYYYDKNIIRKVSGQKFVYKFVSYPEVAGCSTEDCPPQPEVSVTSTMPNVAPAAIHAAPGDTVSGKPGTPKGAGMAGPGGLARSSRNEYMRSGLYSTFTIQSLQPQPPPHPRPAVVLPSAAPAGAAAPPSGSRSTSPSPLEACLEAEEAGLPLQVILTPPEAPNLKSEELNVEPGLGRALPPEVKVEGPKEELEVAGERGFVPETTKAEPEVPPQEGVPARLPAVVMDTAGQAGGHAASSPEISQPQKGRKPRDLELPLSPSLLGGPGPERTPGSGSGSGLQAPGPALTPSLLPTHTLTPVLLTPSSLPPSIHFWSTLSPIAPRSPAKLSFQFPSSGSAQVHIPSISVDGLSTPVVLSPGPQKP
The settings on record: protein: recombinant; tags: N-terminal GST; dsDNA, one strand shown. In a few lines: as §1

Another assay has as its target T3, GABPA (Homo sapiens, UniProt Q06546 1-454).
T3 sequence: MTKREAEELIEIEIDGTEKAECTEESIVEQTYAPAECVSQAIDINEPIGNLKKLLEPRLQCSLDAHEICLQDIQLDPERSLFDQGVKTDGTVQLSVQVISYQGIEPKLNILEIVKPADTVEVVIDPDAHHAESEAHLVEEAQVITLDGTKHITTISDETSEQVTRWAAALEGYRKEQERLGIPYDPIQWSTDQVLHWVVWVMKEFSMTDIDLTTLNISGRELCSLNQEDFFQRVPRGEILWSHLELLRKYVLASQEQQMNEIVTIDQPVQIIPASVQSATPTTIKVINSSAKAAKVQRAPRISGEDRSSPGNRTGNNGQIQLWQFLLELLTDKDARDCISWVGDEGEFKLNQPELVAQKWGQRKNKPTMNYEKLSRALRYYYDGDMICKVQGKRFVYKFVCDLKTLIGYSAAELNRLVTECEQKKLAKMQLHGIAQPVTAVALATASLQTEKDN
The settings on record: protein: recombinant; tags: N-terminal GST; dsDNA, one strand shown. In short, it runs like this:
as §1

The target in a further assay is T4, ERG (Homo sapiens, UniProt P11308 1-479).
T4 sequence: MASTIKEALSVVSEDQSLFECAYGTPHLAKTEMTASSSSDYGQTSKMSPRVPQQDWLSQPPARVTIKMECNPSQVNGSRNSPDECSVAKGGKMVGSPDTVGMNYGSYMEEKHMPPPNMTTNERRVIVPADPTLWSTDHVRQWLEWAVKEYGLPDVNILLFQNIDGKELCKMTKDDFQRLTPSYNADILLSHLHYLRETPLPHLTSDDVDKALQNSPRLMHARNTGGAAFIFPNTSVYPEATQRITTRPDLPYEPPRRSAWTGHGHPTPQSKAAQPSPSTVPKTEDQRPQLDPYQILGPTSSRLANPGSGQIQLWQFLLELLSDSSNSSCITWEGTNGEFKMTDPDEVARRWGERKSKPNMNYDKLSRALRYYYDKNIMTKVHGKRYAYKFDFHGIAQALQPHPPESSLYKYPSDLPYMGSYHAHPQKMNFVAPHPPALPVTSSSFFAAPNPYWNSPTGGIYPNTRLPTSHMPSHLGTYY
The settings on record: protein: recombinant; tags: N-terminal GST; dsDNA, one strand shown. In a few lines: as §1

A further assay concerns the target ELF1 (Homo sapiens, UniProt P32519 1-619). The settings on record: protein: recombinant; tags: N-terminal GST; dsDNA, one strand shown. In short, it runs like this: as §1
In the next assay the target is T5, EHF (Homo sapiens, UniProt Q9NZC4 1-300).
T5 sequence: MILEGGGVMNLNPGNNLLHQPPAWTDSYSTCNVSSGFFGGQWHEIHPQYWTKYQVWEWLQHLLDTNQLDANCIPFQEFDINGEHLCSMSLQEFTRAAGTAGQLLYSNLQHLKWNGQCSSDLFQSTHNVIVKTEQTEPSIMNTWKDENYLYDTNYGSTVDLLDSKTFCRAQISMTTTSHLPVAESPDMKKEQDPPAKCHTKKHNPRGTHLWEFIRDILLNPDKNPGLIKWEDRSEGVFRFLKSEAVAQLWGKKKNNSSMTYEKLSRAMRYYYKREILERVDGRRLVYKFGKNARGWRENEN
The settings on record: protein: recombinant; tags: N-terminal GST; dsDNA, one strand shown. In a few lines: as §1

The target of a further assay is SPI1 (Homo sapiens, UniProt P17947 1-270). The settings on record: protein: recombinant; tags: N-terminal GST; dsDNA, one strand shown. In a few lines: as §1
Another assay concerns the target SPIB (Homo sapiens, UniProt Q01892 1-262). As to conditions: protein: recombinant; tags: N-terminal GST; dsDNA, one strand shown. In short, it runs like this:
as §1

A further assay deals with T6, ELK3 (Homo sapiens, UniProt P41970 1-407).
T6 sequence: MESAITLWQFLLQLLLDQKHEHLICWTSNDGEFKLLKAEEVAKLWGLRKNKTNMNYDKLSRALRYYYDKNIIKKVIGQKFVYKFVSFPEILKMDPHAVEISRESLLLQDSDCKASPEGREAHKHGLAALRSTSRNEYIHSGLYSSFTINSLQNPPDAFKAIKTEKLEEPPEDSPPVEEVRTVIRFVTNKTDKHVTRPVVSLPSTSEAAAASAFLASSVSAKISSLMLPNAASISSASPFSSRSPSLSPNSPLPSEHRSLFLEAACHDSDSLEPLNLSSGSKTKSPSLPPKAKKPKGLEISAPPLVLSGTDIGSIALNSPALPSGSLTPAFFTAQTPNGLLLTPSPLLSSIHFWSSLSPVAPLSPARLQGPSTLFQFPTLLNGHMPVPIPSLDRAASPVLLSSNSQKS
The settings on record: protein: recombinant; tags: N-terminal GST; dsDNA, one strand shown. In a few lines: as §1

The next assay deals with T7, FEV (Homo sapiens, UniProt Q99581 1-238).
T7 sequence: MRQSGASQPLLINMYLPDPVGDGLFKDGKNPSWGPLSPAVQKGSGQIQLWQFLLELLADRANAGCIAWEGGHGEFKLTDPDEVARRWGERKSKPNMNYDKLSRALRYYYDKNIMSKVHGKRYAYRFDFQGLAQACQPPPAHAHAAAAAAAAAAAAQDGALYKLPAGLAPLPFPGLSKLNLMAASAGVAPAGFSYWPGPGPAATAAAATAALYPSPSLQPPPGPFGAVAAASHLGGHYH
The settings on record: protein: recombinant; tags: N-terminal GST; dsDNA, one strand shown. In a few lines: as §1

For the next assay, the target named is ETV5 (Homo sapiens, UniProt P41161 1-510). The settings on record: protein: recombinant; tags: N-terminal GST; dsDNA, one strand shown. In a few lines: as §1
In the next assay the target is HSF1 (Homo sapiens, UniProt Q00613 1-529). The settings on record: protein: recombinant; tags: N-terminal GST; chain copies: 3; dsDNA, one strand shown. In a few lines: as §1
A further assay deals with T8, SPIC (Homo sapiens, UniProt Q8N5J4 1-248).
T8 sequence: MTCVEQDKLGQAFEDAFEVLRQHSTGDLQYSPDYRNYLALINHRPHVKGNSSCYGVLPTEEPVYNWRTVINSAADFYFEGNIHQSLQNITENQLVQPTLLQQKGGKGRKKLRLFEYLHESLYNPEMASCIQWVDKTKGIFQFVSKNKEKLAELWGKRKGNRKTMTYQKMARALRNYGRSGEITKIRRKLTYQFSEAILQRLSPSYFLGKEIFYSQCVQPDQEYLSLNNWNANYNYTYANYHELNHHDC
As to conditions: protein: recombinant; tags: N-terminal GST; dsDNA, one strand shown. In short, it runs like this: as §1

The target of another assay is ELF4 (Homo sapiens, UniProt Q99607 1-663). As to conditions: protein: recombinant; tags: N-terminal GST; dsDNA, one strand shown. In short, it runs like this:
as §1

The target in another assay is T9, ELK4 (Homo sapiens, UniProt P28324-2 1-405).
T9 sequence: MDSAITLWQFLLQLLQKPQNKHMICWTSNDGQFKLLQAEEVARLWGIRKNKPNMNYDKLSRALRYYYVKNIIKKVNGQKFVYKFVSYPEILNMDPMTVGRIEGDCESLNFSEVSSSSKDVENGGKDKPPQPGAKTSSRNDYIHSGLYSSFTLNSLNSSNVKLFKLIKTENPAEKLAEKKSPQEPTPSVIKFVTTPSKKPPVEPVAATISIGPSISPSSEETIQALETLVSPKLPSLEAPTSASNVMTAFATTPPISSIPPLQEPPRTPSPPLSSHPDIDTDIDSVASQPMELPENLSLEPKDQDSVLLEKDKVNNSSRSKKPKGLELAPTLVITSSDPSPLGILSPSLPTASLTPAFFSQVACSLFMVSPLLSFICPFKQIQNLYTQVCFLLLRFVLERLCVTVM
As to conditions: protein: recombinant; tags: N-terminal GST; dsDNA, one strand shown. In a few lines:
as §1

Another assay addresses T10, ETV2 (Homo sapiens, UniProt O00321 1-342).
T10 sequence: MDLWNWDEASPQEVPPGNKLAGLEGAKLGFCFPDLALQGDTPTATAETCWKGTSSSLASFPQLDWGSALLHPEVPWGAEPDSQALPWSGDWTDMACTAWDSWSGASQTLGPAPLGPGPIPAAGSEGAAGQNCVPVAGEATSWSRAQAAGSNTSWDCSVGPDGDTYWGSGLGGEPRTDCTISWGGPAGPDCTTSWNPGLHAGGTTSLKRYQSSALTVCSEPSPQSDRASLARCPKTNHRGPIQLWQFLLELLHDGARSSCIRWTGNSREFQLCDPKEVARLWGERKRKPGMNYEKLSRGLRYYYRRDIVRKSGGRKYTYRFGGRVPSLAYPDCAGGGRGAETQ
As to conditions: protein: recombinant; tags: N-terminal GST; dsDNA, one strand shown. In short, it runs like this: as §1

The target in another assay is T11, ELF3 (Homo sapiens, UniProt P78545 1-371).
T11 sequence: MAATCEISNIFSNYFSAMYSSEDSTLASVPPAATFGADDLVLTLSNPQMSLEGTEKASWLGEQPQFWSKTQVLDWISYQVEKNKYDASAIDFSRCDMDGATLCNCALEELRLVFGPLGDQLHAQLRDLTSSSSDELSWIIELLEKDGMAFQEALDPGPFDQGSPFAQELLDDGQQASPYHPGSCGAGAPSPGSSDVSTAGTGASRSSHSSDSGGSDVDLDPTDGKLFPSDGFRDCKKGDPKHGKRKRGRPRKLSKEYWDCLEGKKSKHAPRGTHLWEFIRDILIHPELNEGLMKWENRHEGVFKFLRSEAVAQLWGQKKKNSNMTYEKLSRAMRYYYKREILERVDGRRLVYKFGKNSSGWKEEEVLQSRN
As to conditions: protein: recombinant; tags: N-terminal GST; dsDNA, one strand shown. In a few lines:
as §1

A further assay deals with CRX (Homo sapiens, UniProt O43186 1-299). The settings on record: protein: recombinant; tags: N-terminal GST; dsDNA, one strand shown. In a few lines:
as §1

The next assay deals with ETV1 (Homo sapiens, UniProt P50549 1-477). As to conditions: protein: recombinant; tags: N-terminal GST; dsDNA, one strand shown. In a few lines: as §1
ETV1, sequence (P50549 whole entry): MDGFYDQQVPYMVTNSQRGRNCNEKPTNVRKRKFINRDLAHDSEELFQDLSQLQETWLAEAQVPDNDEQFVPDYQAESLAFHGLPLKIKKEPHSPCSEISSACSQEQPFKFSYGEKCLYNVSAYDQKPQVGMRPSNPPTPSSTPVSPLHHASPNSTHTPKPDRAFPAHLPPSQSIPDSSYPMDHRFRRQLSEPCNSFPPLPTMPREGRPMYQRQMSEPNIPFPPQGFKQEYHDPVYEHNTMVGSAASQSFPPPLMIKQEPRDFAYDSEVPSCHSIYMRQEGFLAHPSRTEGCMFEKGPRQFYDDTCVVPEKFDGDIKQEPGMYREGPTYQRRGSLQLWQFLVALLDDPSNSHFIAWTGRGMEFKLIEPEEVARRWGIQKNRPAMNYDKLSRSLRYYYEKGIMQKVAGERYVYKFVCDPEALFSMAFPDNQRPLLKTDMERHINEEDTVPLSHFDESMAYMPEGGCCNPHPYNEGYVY

CRX, sequence (O43186 whole entry): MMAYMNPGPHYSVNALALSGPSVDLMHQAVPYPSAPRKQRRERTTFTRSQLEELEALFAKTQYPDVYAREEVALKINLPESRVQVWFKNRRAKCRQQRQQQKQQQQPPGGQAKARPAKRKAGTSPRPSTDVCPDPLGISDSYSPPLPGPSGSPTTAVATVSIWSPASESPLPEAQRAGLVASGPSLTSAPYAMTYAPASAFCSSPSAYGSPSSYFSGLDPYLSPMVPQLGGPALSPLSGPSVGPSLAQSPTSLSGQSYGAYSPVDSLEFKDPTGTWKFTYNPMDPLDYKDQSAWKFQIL
ETV5, sequence (P41161 whole entry): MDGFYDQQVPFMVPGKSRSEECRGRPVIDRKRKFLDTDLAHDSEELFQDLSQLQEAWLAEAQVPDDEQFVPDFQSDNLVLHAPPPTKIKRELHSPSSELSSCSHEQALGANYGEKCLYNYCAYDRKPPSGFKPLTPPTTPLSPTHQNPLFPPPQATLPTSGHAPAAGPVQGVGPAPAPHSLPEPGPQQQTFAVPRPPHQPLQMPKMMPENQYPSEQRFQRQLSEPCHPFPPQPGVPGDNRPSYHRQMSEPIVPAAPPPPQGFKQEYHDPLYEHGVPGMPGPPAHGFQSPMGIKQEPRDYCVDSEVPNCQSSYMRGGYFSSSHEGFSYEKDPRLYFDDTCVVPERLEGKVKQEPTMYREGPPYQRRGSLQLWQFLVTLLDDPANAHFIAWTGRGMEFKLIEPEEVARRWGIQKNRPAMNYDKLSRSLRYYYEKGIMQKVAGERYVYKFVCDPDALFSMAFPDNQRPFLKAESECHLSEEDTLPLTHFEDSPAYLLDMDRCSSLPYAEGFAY
HSF1, sequence (Q00613 whole entry): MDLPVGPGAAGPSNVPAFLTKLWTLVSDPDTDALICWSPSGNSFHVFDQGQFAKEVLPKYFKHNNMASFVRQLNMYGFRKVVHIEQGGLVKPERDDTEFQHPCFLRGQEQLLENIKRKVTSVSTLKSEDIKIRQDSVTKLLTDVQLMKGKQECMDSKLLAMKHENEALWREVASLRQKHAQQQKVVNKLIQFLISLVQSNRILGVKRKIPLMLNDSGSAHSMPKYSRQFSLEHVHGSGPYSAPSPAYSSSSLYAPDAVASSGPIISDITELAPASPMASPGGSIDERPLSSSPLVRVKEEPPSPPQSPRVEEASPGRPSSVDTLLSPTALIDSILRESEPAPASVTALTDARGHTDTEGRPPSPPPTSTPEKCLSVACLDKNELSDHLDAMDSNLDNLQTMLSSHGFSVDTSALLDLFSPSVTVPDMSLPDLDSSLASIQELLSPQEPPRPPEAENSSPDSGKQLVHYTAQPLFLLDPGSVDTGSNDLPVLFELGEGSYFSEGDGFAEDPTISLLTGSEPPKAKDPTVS
ELF1, sequence (P32519 whole entry): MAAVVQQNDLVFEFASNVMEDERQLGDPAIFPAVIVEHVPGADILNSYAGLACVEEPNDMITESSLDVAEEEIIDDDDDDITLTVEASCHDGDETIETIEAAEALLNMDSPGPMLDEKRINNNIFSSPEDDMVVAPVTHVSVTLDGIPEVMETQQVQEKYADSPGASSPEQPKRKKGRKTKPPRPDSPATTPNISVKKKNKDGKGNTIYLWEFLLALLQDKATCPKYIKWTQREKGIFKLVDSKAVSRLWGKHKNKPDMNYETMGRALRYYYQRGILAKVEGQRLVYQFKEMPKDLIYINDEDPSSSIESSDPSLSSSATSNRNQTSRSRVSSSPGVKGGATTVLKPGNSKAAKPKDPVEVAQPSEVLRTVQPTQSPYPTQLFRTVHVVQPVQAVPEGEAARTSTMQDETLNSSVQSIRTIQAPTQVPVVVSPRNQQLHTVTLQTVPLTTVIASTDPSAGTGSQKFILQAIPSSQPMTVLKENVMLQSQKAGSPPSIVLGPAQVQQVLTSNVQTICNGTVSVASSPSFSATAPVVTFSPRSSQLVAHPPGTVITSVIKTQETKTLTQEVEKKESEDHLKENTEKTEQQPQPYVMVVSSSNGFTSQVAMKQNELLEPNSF
ELF4, sequence (Q99607 whole entry): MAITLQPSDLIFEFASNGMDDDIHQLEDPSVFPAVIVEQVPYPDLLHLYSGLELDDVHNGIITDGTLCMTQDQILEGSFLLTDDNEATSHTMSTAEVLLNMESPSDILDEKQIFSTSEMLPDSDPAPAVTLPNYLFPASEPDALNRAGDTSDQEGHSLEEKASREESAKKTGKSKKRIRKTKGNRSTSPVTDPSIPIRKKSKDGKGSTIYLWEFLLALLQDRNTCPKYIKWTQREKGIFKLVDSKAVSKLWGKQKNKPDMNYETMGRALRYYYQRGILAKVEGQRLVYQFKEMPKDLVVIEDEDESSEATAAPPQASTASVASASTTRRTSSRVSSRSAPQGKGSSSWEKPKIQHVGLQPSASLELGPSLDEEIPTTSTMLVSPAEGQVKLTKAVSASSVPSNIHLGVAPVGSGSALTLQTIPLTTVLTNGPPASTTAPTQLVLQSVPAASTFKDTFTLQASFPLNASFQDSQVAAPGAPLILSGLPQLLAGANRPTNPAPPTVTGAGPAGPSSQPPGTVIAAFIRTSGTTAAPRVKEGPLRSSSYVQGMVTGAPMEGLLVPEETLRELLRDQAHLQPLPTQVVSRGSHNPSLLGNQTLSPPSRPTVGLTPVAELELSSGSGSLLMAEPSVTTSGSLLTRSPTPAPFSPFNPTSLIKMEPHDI
SPIB, sequence (Q01892 whole entry): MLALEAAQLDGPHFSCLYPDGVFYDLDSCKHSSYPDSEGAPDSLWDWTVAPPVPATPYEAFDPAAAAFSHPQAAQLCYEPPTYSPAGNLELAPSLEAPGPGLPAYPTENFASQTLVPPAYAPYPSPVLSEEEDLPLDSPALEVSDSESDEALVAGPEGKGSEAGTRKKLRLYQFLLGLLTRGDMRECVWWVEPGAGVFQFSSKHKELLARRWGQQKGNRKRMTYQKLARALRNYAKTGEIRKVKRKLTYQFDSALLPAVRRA

Take TCTTCA: the binding signal with FLI1 is 1.43 fold enrichment (6-mer frequency, TF over GST control); in the assay with ELK1, 1.19 fold enrichment (6-mer frequency, TF over GST control); with GABPA, 1.16 fold enrichment (6-mer frequency, TF over GST control); in the assay with ERG, 1.16 fold enrichment (6-mer frequency, TF over GST control); in the assay with ELF1, 1.33 fold enrichment (6-mer frequency, TF over GST control); with EHF it was 1.14 fold enrichment (6-mer frequency, TF over GST control). In addition, the binding signal in the assay with SPI1 is 1.21 fold enrichment (6-mer frequency, TF over GST control); with SPIB, 1.27 fold enrichment (6-mer frequency, TF over GST control); with ELK3 it was 1.27 fold enrichment (6-mer frequency, TF over GST control); with FEV, 1.15 fold enrichment (6-mer frequency, TF over GST control); with ETV5, 1.17 fold enrichment (6-mer frequency, TF over GST control); with HSF1 it was 1.24 fold enrichment (6-mer frequency, TF over GST control). Also, the binding signal was 1.14 fold enrichment (6-mer frequency, TF over GST control) with SPIC; 1.2 fold enrichment (6-mer frequency, TF over GST control) with ELF4; 1.07 fold enrichment (6-mer frequency, TF over GST control) with ELK4; 1.18 fold enrichment (6-mer frequency, TF over GST control) with ETV2; 1.46 fold enrichment (6-mer frequency, TF over GST control) with ELF3; 1.14 fold enrichment (6-mer frequency, TF over GST control) with CRX. In addition, the binding signal in the assay with ETV1 was 1.28 fold enrichment (6-mer frequency, TF over GST control).
